In all, about 1,100 compounds went through this assay and about 390 (35%) were called active. About 30% were inconclusive and are not listed. Calls follow the shape of the dose curve; as a rule, active = well fitted inhibition curve with a large enough effect; inconclusive = small, poorly fitted or top-dose-only effect; inactive = flat fitted curve, though single readings scatter. This is one part of the list.
Potency is read from the fitted curve at half-maximal effect.

For the test, the target named is Luciferin 4-monooxygenase (Photinus pyralis) (UniProt P08659). The test is described as follows: qHTS of Nrf2 Activators: Hit Validation in Secondary FLuc Assay. Also: nearly all actives have a fitted effect of over 65% in size. To be noted: firefly luciferase inhibition counter-screen, luminescence; series mostly up to 57.5 µM. The gist of the method: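 Counter-screen on purified firefly luciferase with ATP and D-luciferin at Km concentrations; compounds flagged if they inhibit the enzyme, indicating possible reporter stabilization rather than ARE activation.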
(Quantitative high-throughput screening tests each substance at several concentrations.)
With `Cc1cccc(-c2n[nH]c(=S)n2/N=C/C=C/c2ccco2)c1`, the Potency was 10.7 µM (active).

`O=C(NCc1ccco1)c1cc(=O)c2ccccc2o1`: the Potency entry is “inactive”.

`O=C(Nc1ccccc1F)c1cc(-c2ccco2)nc2ccccc12`: the Potency was 10.7 µM (active).

Turning to `N#Cc1c(NC(=O)c2ccc([N+](=O)[O-])o2)sc2c1CCC2`, the Potency is 1.69 µM (active).

For `O=C(COCc1cc(-c2ccc(F)cc2)on1)Nc1cc(Cl)ccc1O`, the Potency result is “inactive”.

`COc1ccc(/C=C2/CCCC(CN(C)C)C2=O)cc1` (centres undefined): the Potency is 3.38 µM (active).

For `Cc1cc(C)c(-n2c(SCCS(=O)(=O)c3ccc(F)cc3)n[nH]c2=O)c(C)c1`, the Potency entry was “inactive”.

As for `O=C(/C(C=Nc1ccc(F)cc1)=C(/O)c1ccco1)C(F)(F)F`, the Potency was 10.7 µM (active).

`COCCNC(=O)c1ccc(-n2c(-c3ccccc3)cc3c2CCC(C)C3)cc1` (centres undefined): the Potency entry was “inactive”.

For `CCn1c(=N)n(CC(=O)c2ccco2)c2ccccc21`, the Potency result was “inactive”.

For the molecule `[O-][n+]1onc2c3ccnnc3ccc21`, the Potency result was “inactive”.

`COC(=O)c1ccc2nc(-c3cccc(Br)c3)c(CC3CCCCC3)n2c1`: the Potency entry is “inactive”.

With `COc1ccc(OC)c(C(=O)Nc2c(O)ccc3ccccc23)c1`, the Potency is 15.1 µM (active).

With `C#CCSc1nnc(-c2sc3ccccc3c2Cl)o1`, the Potency is 2.39 µM (active).

As to `O=C(CN1CC(=O)Oc2ccccc21)OCC(=O)c1ccc(F)cc1`, the Potency entry was “inactive”.

Consider `CS(=O)(=O)c1nc(S(=O)(=O)c2ccc(Cl)cc2)c(N2CCOCC2)s1`, for which the Potency result was “inactive”.

Consider `COc1cc(C=C(c2nc3ccccc3s2)c2nc3ccccc3s2)ccc1O`, for which the Potency is 12 µM (active).

In the case of `CCN=c1scc(C)n1/N=C/c1ccsc1`, the Potency was 6.75 µM (active).

With `O=C(Nc1ccc(Cl)cn1)c1cnn2cccnc12`, the Potency is 2.39 µM (active).

Consider `Cc1nnc2n1N=CC=C(c1ccccc1)S2`, for which the Potency entry is “inactive”.

`COc1ccc(-c2cc3ccccc3oc2=O)cc1NC(=O)c1ccc([N+](=O)[O-])o1`: the Potency result is “inactive”.

With `O=C(N/N=C/c1ccsc1)c1ccc2ccccc2n1`, the Potency was 10.7 µM (active).

Take `O=C(Nc1nnc(-c2cccs2)s1)C1CC1`: the Potency result is “inactive”.

Turning to `c1ccc2c(-c3nc4ncccc4o3)cccc2c1`, the Potency was 13.5 µM (active).

On to `N#Cc1c(-c2ccccc2)cc(-c2ccccc2)[nH]c1=O`, for which the Potency result is “inactive”.

Consider `COc1cc2c(cc1NC(=O)c1ccccc1F)CCCC2`, for which the Potency was 8.49 µM (active).

Take `Cc1ccc(Cn2c(/C=C/c3ccco3)nc3ccccc32)cc1`: the Potency is 6.01 µM (active).

`O=[N+]([O-])c1ccccc1C=CC=NN=Cc1ccccc1O`: the Potency is 0.953 µM (active).

As for `CCCN(C(=O)c1ccco1)c1nnc(-c2ccccc2C)s1`, the Potency was 6.75 µM (active).

For the molecule `N#C/C(=C\c1ccccc1)c1ccccn1`, the Potency is 9.53 µM (active).

As for `O=C(Nc1cccn2ncnc12)c1cccc(C(F)(F)F)c1`, the Potency result was “inactive”.

Regarding `O=C(Nc1cccc([N+](=O)[O-])c1)c1[nH]ncc1Cl`, the Potency is 9.53 µM (active).

For `CCOC(=O)CCn1c(=O)c2cccn2c2cccnc21`, the Potency result is “inactive”.

For `C[n+]1c2n(c3ccccc31)N=C(c1ccccc1)CS2`, the Potency result is “inactive”.

Take `Nc1ccccc1N1C(=O)c2cccc3cccc(c23)C1=O`: the Potency entry was “inactive”.

As for `Cc1cc(C)c(C#N)c(OCC(=O)c2ccccc2)n1`, the Potency entry is “inactive”.

Regarding `O=[N+]([O-])c1ccc(Cl)c(/C=N/n2c(-c3ccncc3)n[nH]c2=S)c1`, the Potency was 1.9 µM (active).

On to `COc1ccc(Cl)cc1NC(=O)c1cc(C)no1`, for which the Potency entry is “inactive”.

Turning to `Cn1c(=O)n(C)c2cc(NC(=O)c3cccc([N+](=O)[O-])c3)c(Br)cc21`, the Potency entry is “inactive”.

Take `Clc1ccc2nc(-c3ccco3)c(Cc3ccccc3)n2c1`: the Potency was 10.7 µM (active).

On to `CCN(CC)CCNC(=O)C(Cl)=C1C(Cl)=C(Cl)C(Cl)=C1Cl`, for which the Potency entry was “inactive”.

Take `CC(/C=C/c1ccco1)=N\NC(=O)CNc1ccc2ccccc2c1`: the Potency is 15.1 µM (active).

With `COc1ccc(Cl)cc1C(=O)O/N=C(\N)c1ccncc1`, the Potency result is “inactive”.

Consider `Cc1ccc2ccc(C3C(=O)c4ccccc4C3=O)nc2c1`, for which the Potency is 0.269 µM (active).

Take `c1ccc(-c2ccc3c(c2)NC(C2Nc4cc(-c5ccccc5)ccc4O2)O3)cc1` (centres undefined): the Potency entry was “inactive”.

As to `O=c1cc(/C=C/c2ccccc2)oc2ccccc12`, the Potency is 2.13 µM (active).

Take `N#C/C(=C\C=C\c1ccccc1)C(=O)NCc1cccnc1`: the Potency entry was “inactive”.

`O=C1N/C(=N\N=C\c2ccco2)SC1Cc1ccccc1[N+](=O)[O-]` (centres undefined): the Potency entry is “inactive”.

Regarding `Cc1ccsc1-c1ccnc(-n2cccc2)n1`, the Potency is 15.1 µM (active).

For the molecule `O=C1NC(=Nc2ccccc2)S/C1=C\C=C\c1ccco1`, the Potency was 6.01 µM (active).

Consider `COc1ccc(Br)cc1/C=N/Nc1ccccn1`, for which the Potency entry was “inactive”.

`Oc1ccc(Cl)cc1-c1cc(-c2ccco2)[nH]n1`: the Potency was 13.5 µM (active).

In the case of `COC(=O)c1ccc2nc(-c3ccco3)c(Cc3cccc(Cl)c3)n2c1`, the Potency is 12 µM (active).

Take `Cc1csc(NC(=O)/C=C/c2ccco2)n1`: the Potency was 3.01 µM (active).

Regarding `O=C(Nc1nc(-c2ccncc2)cs1)c1ccco1`, the Potency was 12 µM (active).

Take `O=C(Nc1c(O)c2ccccc2[nH]c1=O)c1ccco1`: the Potency entry is “inactive”.

In the case of `COc1ccc(-c2cc3ccccc3c(=O)o2)cc1`, the Potency was 0.478 µM (active).

With `CC(/C=C(\NC(=O)c1ccccc1)C(=O)N=Nc1c(O)[nH]c2ccc(C)cc12)=C\c1ccccc1`, the Potency entry was “inactive”.

Take `S=c1[nH]nc(-c2ccc(Cl)cc2)n1/N=C/C=C/c1ccco1`: the Potency is 10.7 µM (active).

For `O=C(CC(=O)Nc1ccccc1[N+](=O)[O-])Nc1ccccc1[N+](=O)[O-]`, the Potency entry is “inactive”.

`Clc1ccc(C=Cc2ccccn2)c(Cl)c1`: the Potency is 0.338 µM (active).

Consider `O=C(Oc1ccccc1/C=C\C(=O)c1cc2ccccc2o1)c1ccccc1`, for which the Potency is 1.07 µM (active).

In the case of `COC(=O)C1=C(C)N(c2ccc(Br)cc2)C(=O)/C1=C\c1ccco1`, the Potency result was “inactive”.

Take `N#Cc1nc(-c2ccc(F)cc2)oc1NCc1ccco1`: the Potency result is “inactive”.

With `CCn1c(=O)c([N+](=O)[O-])c(NCc2ccco2)c2ccccc21`, the Potency result is “inactive”.

With `C1=C(c2ccc(-c3ccccc3)cc2)Nc2ncnn2C1c1ccco1` (centres undefined), the Potency is 10.7 µM (active).

For `Cc1ccc(C(=O)Nc2nc(-c3ccco3)c(-c3ccco3)s2)o1`, the Potency was 7.57 µM (active).

Regarding `CS/C(=C\C(=O)c1ccco1)Nc1ccccc1Cl`, the Potency was 2.69 µM (active).

Take `Cc1ccc(NC(=O)CC2S/C(=N/N=C/c3ccco3)NC2=O)cc1Cl` (centres undefined): the Potency result was “inactive”.

For the origin of these results see PubChem BioAssay AID651597 (National Center for Advancing Translational Sciences (NCATS), 2012).
